TrxR1 inh = blocks rat thioredoxin reductase 1; O89049; recombinant rTrxR1, NADPH fluorescence consumption, selenite substrate; Potency, µM (highest dose often 114 µM), for the others: top-dose activity change, negative = inhibition, usual class: inhibitors; 390,000 tested, 1% active; further: on the % scale 0 is the no-effect control and ±100 the full control effect; nearly all actives have a fitted effect of over 65% in size
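Rat TrxR1 (90 nM in the dispensed reagent) was pre-reduced with 400 uM NADPH for 5 min at room temperature, then incubated with compound for 15 min. After 400 uM selenite was added, NADPH fluorescence (Ex 340/Em 450 nm) was followed for 8 min.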
TrxR1 substrate = substrates of rat thioredoxin reductase 1; O89049; purified TrxR1 substrate turnover, NADPH consumption readout; Potency, µM (titrated, usually from 114 µM), inactives show top-dose activity change, negative = substrate turnover; 390,000 tested, 0.01% active; AID 588456; further: on the % scale 0 is the no-effect control and ±100 the full control effect; nearly all actives have a fitted effect of over 50% in size
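Rat TrxR1, dispensed at 90 nM, was prereduced with 400 uM NADPH (final) for 5 min at ~22 deg C, then incubated with compound 15 min before 400 uM selenite. A first-read NADPH fluorescence drop versus no-compound background flagged substrates.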
HEK293 tox = cytotoxic in the GLP-1 receptor inverse agonist counter-screen | HEK293 cAMP-luciferase reporter cells, luminescence, 24 h | 410,000 tested, 0.13% active | Potency, µM (titrated, usually from 38.3 µM), inactives show at the top dose activity change, negative = inhibition, usual class: inhibitors;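 further: loss of luciferase light is scored as toxicity; on the % scale 0 is the no-effect control and ±100 the full control effect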
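Quantitative HTS format, 1536 wells, 200 cells/uL seeded. Compounds: 23 nL, 24 h, 37 °C. Detection: luciferase reagent, luminescence at 12 min RT; decreased signal taken as cytotoxic.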
GLP1R inv ag = GLP-1 receptor (human) inverse agonism; 410,000 tested, 1.6% active; HEK293 GLP-1R CRE-luciferase, luminescence, 24 h; GLP-1R form is constitutively active; Potency, µM (top dose mostly 38.3 µM), inactives show at the highest dose activity change, negative = inhibition, most hits filed as inhibitors; further: on the % scale 0 is the no-effect control and ±100 the full control effect; nearly all actives have a fitted effect of over 55% in size
Target sequence (P43220 whole entry, looked up): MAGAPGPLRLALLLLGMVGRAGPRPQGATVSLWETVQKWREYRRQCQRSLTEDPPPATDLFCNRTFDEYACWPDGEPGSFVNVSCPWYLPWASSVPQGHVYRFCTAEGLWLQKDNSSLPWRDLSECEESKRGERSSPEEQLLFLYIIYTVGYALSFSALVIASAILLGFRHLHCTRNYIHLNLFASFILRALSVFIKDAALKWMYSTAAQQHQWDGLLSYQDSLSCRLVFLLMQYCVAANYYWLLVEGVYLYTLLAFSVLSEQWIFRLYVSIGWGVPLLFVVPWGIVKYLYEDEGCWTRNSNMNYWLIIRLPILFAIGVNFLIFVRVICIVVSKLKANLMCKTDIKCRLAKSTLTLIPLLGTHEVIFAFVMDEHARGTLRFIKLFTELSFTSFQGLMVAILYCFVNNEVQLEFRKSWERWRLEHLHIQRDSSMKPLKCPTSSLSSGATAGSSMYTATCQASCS
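Readout was luciferase luminescence, measured 12 min after detection reagent at room temperature. Beforehand, GLP-1R reporter HEK293 cells had sat 12 h, then received compounds for 24 hr at 37 deg C.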
GLP1R ag = agonists of human GLP-1 receptor; HEK293 GLP-1R CRE-luciferase, luminescence, 4-6 h; cells express a hypersensitive GLP-1R form; 380,000 tested, 0.007% active; P43220; Potency, µM (top dose mostly 45.6 µM), for inactives: at the highest dose activation, most hits filed as activators; further: % of control where 0% means no effect
mIDH1 inhibitor = human IDH1 R132H inhibition; Potency, µM (highest dose often 76.6 µM), for the others: at the highest dose activity change, negative = inhibition, actives largely listed as inhibitors; 390,000 tested, 0.093% active; IDH1-R132H enzyme, NADPH consumption, diaphorase/resazurin fluorescence; further: on the % scale 0 is the no-effect control and ±100 the full control effect; nearly all actives have a fitted effect of over 65% in size
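IDH1-R132H (0.5 ug/mL dispensed) in pH 7.5 Tris buffer was preincubated 30 min with compound, then given a substrate mix of 0.016 mM NADPH and 2 mM alpha-KG for 80 min at room temperature; remaining NADPH was read by diaphorase/resazurin fluorescence.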
The depositor's hits bear a star; ! = repeats disagree; [ ] = remark or other dose. A selection: hits, their analogues and other compounds. The true share with any hit is near 2.7%. The call rests on the fitted dose curve; in most records, active means well fitted curve in the direction sought with a large enough effect; inconclusive means small, poorly fitted or top-dose-only effect, or another doubt; inactive means no such curve, though single readings can be large; an effect the other way counts as inactive or inconclusive. Potency means the concentration at half of the fitted maximal effect.

How did COc1ccccc1/C=C/C=C1\Oc2c(ccc(O)c2CN2CCN(CCO)CC2)C1=O do in these assays?
TrxR1 inh: 25.1µM*; TrxR1 substrate: 1.3%; HEK293 tox: 196.6%; GLP1R inv ag: 33.2%; GLP1R ag: 6.0%; mIDH1 inhibitor: 2.7%

Results for Cn1c(-c2ccccc2)cnc1SCC(=O)N1CCCCC1 ?
TrxR1 inh: 11.6%[57.1 µM]; TrxR1 substrate: 6.4%; HEK293 tox: -13.2%; GLP1R inv ag: 3.98µM*; GLP1R ag: -31.5%; mIDH1 inhibitor: 2.4%

Results for CCC(=O)Oc1ccc(C/C(=N\O)c2ccc(O)cc2O)o1 ?
TrxR1 inh: 10µM*; TrxR1 substrate: 9.6%; HEK293 tox: -23.5%; GLP1R inv ag: 88.9%; GLP1R ag: -4.8%; mIDH1 inhibitor: -1.4%

Results for OCc1ccc(O)c2ncccc12 ?
TrxR1 inh: inconclusive; TrxR1 substrate: -3.7%; HEK293 tox: inconclusive; GLP1R inv ag: 10µM*; GLP1R ag: -23.0%; mIDH1 inhibitor: 2.0%

How did C[C@H](NC(=O)OC(C)(C)C)[C@@H](O)c1ccco1 do in these assays?
TrxR1 inh: -2.3%; TrxR1 substrate: 2.0%

What do the screens show for `Cc1ccc(/C=N/Nc2ccc(F)cc2F)s1`?
TrxR1 inh: -13.4%; TrxR1 substrate: -3.7%; HEK293 tox: -13.5%; GLP1R inv ag: 5.01µM*; GLP1R ag: 0.9%; mIDH1 inhibitor: 0.0%

Results for O=C1NN(c2cccc(Br)c2)C(=O)/C1=C\c1ccc(O)cc1 ?
TrxR1 inh: inconclusive; TrxR1 substrate: -6.2%[57.1 µM]; HEK293 tox: inconclusive; GLP1R inv ag: 10µM*; GLP1R ag: -1.8%; mIDH1 inhibitor: -2.6%

Results for CCOC(=O)c1cc2c(=O)n3ccccc3nc2n(Cc2ccco2)c1=NC(=O)c1ccc(Br)cc1 ?
TrxR1 inh: inconclusive; TrxR1 substrate: 232.1%; HEK293 tox: 221.2%; GLP1R inv ag: 17.3%; mIDH1 inhibitor: 2.0%

What do the screens show for `COc1ccc(C)cc1NC(=O)CSc1ccc(-c2ccco2)nn1`?
TrxR1 inh: 15.8µM*; TrxR1 substrate: 3.5%; HEK293 tox: -15.2%; GLP1R inv ag: -7.6%; GLP1R ag: 0.7%; mIDH1 inhibitor: 3.6%

How did CCOc1ccccc1CNC(=O)CCCn1nc(C)c2sc3ccccc3c2c1=O do in these assays?
TrxR1 inh: 62.6%; TrxR1 substrate: 51.0%; HEK293 tox: -8.4%; GLP1R inv ag: 8.2%; mIDH1 inhibitor: 14.8%

Results for Cc1cc(C(=O)NNc2cc(Cl)ccc2Cl)no1 ?
TrxR1 inh: 28.4%[57.1 µM]; TrxR1 substrate: -12.6%[57.1 µM]; HEK293 tox: 4.0%; GLP1R inv ag: inconclusive; GLP1R ag: -6.1%; mIDH1 inhibitor: 1.5%

How did O=C(Cn1c(=O)c2ccccc2n(CC(=O)Nc2ccc(F)cc2)c1=O)NCCc1ccccc1 do in these assays?
TrxR1 inh: 30.1%; TrxR1 substrate: 10.0%; HEK293 tox: 6.1%; GLP1R inv ag: -3.4%; GLP1R ag: -0.4%; mIDH1 inhibitor: 1.5%

How did CCCOc1ccc(N2C(=O)CC(SCCN)C2=O)cc1 (stereo unspecified) do in these assays?
TrxR1 inh: 79.4µM*; TrxR1 substrate: 0.0%; HEK293 tox: -4.1%; GLP1R inv ag: 0.0%; GLP1R ag: -10.3%; mIDH1 inhibitor: 5.6%

What do the screens show for `CC(C)(C)C1CCc2c(sc(NC(=O)c3cccs3)c2C(=O)N2CCCCC2)C1` (stereo unspecified)?
TrxR1 inh: 19.3%[57.1 µM]; TrxR1 substrate: 14.5%; HEK293 tox: -0.4%; GLP1R inv ag: 3.55µM*; GLP1R ag: -15.1%; mIDH1 inhibitor: 1.2%

What do the screens show for `Cc1ccc2c(c1)N(C(=O)Nc1cccc3c1CCCC3)CC(C)O2` (stereo unspecified)?
TrxR1 inh: 4.9%; TrxR1 substrate: -0.1%; HEK293 tox: 24.0%; GLP1R inv ag: 10µM*; mIDH1 inhibitor: 3.1%

What do the screens show for `c1coc(C2=Nc3cccc4cccc(c34)N2)c1`?
TrxR1 inh: 35.5µM*; TrxR1 substrate: -7.0%; HEK293 tox: inconclusive; GLP1R inv ag: 17.8%; GLP1R ag: -7.7%; mIDH1 inhibitor: 0.0%

Results for Cc1ccc(CCNC(=O)c2sc3ncccc3c2-n2c(C)ccc2C)cc1 ?
TrxR1 inh: 22.6%[57.1 µM]; TrxR1 substrate: -2.3%[57.1 µM]; HEK293 tox: -4.6%; GLP1R inv ag: 11.2µM*; mIDH1 inhibitor: 2.0%

Results for CC(C)Cn1c(N2CCN(CC(=O)Nc3ccc(Cl)cc3)CC2)nc2ccccc21 ?
TrxR1 inh: 8.6%; TrxR1 substrate: -2.7%; HEK293 tox: -24.5%; GLP1R inv ag: 10µM*; GLP1R ag: 7.1%; mIDH1 inhibitor: -6.0%

What do the screens show for `CCNC(=S)N1CCC(Cc2ccccc2)CC1`?
TrxR1 inh: 24.1%; TrxR1 substrate: 4.9%; HEK293 tox: -3.6%; GLP1R inv ag: inconclusive; GLP1R ag: 0.0%; mIDH1 inhibitor: 7.2%

How did CC(C)Oc1ccc(CNC(=O)Cn2c(-c3cccs3)cc3ccccc32)cc1 do in these assays?
TrxR1 inh: 49.0%; TrxR1 substrate: 40.8%; HEK293 tox: 4.4%; GLP1R inv ag: 11.7%; mIDH1 inhibitor: -2.4%

How did NC(=S)Nc1nc2ccccc2s1 do in these assays?
TrxR1 inh: 15.8%[57.1 µM]; TrxR1 substrate: 0.1%[57.1 µM]; HEK293 tox: inconclusive; GLP1R inv ag: 4.47µM*; GLP1R ag: 7.9%; mIDH1 inhibitor: 1.8%

What do the screens show for `C(=C\c1ccccc1)/CSc1nnc(-c2ccccn2)n1Cc1ccco1`?
TrxR1 inh: inconclusive; TrxR1 substrate: 0.8%; HEK293 tox: inconclusive; GLP1R inv ag: 3.98µM*; GLP1R ag: 15.3%; mIDH1 inhibitor: -4.3%

What do the screens show for `COc1ccccc1NC(=O)Cn1cc(S(=O)(=O)Cc2ccccc2)c2ccccc21`?
TrxR1 inh: 11.9%; TrxR1 substrate: -0.5%; HEK293 tox: 1.4%; GLP1R inv ag: -4.1%; mIDH1 inhibitor: 4.1%

What do the screens show for `COCCNC(=S)N/N=C/c1ccc(N2CCOCC2)cc1`?
TrxR1 inh: -21.0%; TrxR1 substrate: 46.0%; HEK293 tox: inconclusive; GLP1R inv ag: inconclusive; GLP1R ag: 7.2%; mIDH1 inhibitor: -11.0%
